Results taken from PubChem BioAssay AID463173 (ICCB-Longwood Screening Facility, Harvard Medical School, 2010).
Among all 52,000 compounds or so, about 4,300 (8.3%) were called active. The sample holds actives, similar compounds and a random draw of the others, so the mix is not that of the screen. Values without a mark were called inactive. No stated cut-off is given here; in the data, active means survival mostly below about 52% (no sharp cut-off); inactive means mostly above about 56%.

Each compound was assayed on DeltatarO mutant (assay: growth inhibition of S. aureus wild type versus tarO mutant, primary screen, teichoic acid synthesis inhibitors, RN4220, OD600 (AID 463173)). Details: OD600, 18 h, stronger effect = lower value, screened at 18.75 µg/mL (by protocol).

| SMILES | survival |
| --- | --- |
| Cc1csc2nc(COc3ccc(NC(=O)C(C)C)cc3)cc(=O)n12 | 98% |
| CCOC(=O)c1c(-c2ccccc2)oc2ccc(NS(=O)(=O)c3cc(C)c(C)cc3C)cc12 | 63% |
| O=C(Nc1ccccc1Cl)c1sc2cccc(Cl)c2c1Cl | 63% |
| C#CCSc1nc(-c2ccccc2)cc(-c2ccccc2)c1C#N | 40% (active) |
| COc1cccc(-n2c(=O)c3c(C)c(C)sc3n(CC(=O)NCc3ccccc3)c2=O)c1 | 102% |
| CC(C)Oc1ccc(C(=O)N(Cc2ccc(N(C)C)cc2)C2CCS(=O)(=O)C2)cc1 (stereo not given) | 54% |
| Cc1nc2nc(SCC(=O)NC3CCCCC3)nn2c(C)c1Cc1ccccc1Cl | 25% (active) |
| COc1ccc(NC(=O)c2ccco2)cc1NC(=O)C(C)(C)Oc1ccc(Cl)cc1 | 40% (active) |
| CCc1nn2c(=O)cc(COC(=O)C(CC)c3ccccc3)nc2s1 (stereo not given) | 92% |
| COc1ccc(OCC(=O)Nc2cc(-c3nc4ccccc4s3)ccc2C)cc1 | 45% (active) |
| CCOc1ccc(OCC)c(Nc2cc(C)nc3nc(-c4ccco4)nn23)c1 | 17% (active) |
| Cc1cccc(OCCCn2c(CCNC(=O)C(C)(C)C)nc3ccccc32)c1 | 77% |
| COc1cc(NC(=O)CCn2c(=O)oc3ccccc32)cc(OC)c1OC | 62% |
| CC(=O)OC1CC(C)N(C(=O)c2ccccc2)c2ccc(C)cc21 (stereo not given) | 67% |
| CC(=O)c1ccc(NC(=O)COc2ccccc2-c2nc(-c3ccc(C)cc3)no2)cc1 | 57% |
| Cc1cccc(C)c1OCC(=O)NCC1(N(C)C)CCCCC1 | 86% |
| CCn1cc(C(=O)Nc2ccc(C(C)C)cc2)c2cc(OC)c(OC)cc2c1=O | 63% |
| Cc1nonc1OCCn1nnc(N)n1 | 95% |
| O=S(=O)(NCc1ccco1)c1cccc(S(=O)(=O)N2CCCCC2)c1 | 90% |
| CCN1C(=O)C2(c3ccccc31)c1c(oc3ccc(F)cc3c1=O)C(=O)N2CCCOC (stereo not given) | 64% |

| SMILES | survival |
| --- | --- |
| COCCNC(=O)CCc1c(C)n(C)c2cc(-c3cc(OC)c(OC)c(OC)c3)nn2c1=O | 25% (active) |
| CCCN(C(=O)Cc1c(C(=O)O)[nH]c2ccc(Cl)cc12)c1ccc(OCC)cc1 | 47% (active) |
| Cc1cc(=O)n(CC(=O)Nc2cccc([N+](=O)[O-])c2)c(-n2nc(C)cc2C)n1 | 95% |
| O=C(Nc1ccccc1C(F)(F)F)C1CCN(S(=O)(=O)c2ccccc2)CC1 | 49% (active) |
| CC(=O)c1ccc(NC(=O)c2cc(C3CC3)nc3c2c(C)nn3-c2ccc(C)cc2)cc1 | 46% (active) |
| Cc1cc(C)n(-c2nc3cc(Cl)ccc3nc2N2CCN(c3cccc(C)c3C)CC2)n1 | -6% (active) |
| COc1cccc(CNC(=O)c2cc3c(=O)oc4ccc(C)cc4c3s2)c1 | 73% |
| CCOc1ccc(NC(=O)C(=O)NCCc2csc(-c3ccc(F)cc3)n2)cc1 | 82% |
| CN(Cc1ccccc1)c1nc2c(S(=O)(=O)c3ccccc3)nnn2c2ccsc12 | 70% |
| CCOc1ccc(N(C(C)C(=O)NCCSc2ccc(C)cc2)S(C)(=O)=O)cc1 (stereo not given) | 45% |
| COc1ccc(OC)c(C(=O)CC2(O)C(=O)N(Cc3ccccc3C)c3ccccc32)c1 (stereo not given) | 165% |
| FC(F)(F)c1cccc(-c2nnn3c2nc(NC2CCCCC2)c2ccccc23)c1 | 13% (active) |
| Cc1cccc(NC(=O)c2sc(-n3nc(C)c(CCC(C)C)c3C)nc2C)c1C | 62% |
| Cc1ccc(N(CC(=O)NC2CCCC2)C(=O)c2ccc(N3CCCC3)nc2)cc1 | 89% |
| CCCCC(=O)Nc1ccc2nc(SCC(=O)N3CCOCC3)sc2c1 | 87% |
| COc1cc(C(=O)NCC(c2cccnc2)N2CCc3ccccc32)cc(OC)c1OC (stereo not given) | 44% (active) |
| Cc1ccc(C(=O)c2oc3ccccc3c2NC(=O)c2cc(=O)c3ccccc3o2)cc1 | 57% |
| Cc1cn(C)c(CC(=O)NCc2ccc(Cl)cc2)c1C(=O)O | 102% |
| CC(=O)Nn1c(C)nc2ccccc2c1=O | 75% |
| O=C(O)c1c2c(nc3ccc(S(=O)(=O)N4CCC(C(=O)NCc5ccc(Cl)cc5)CC4)cc13)CCCC2 | 90% |

| SMILES | survival |
| --- | --- |
| CCc1ccc(-c2nc(CN3CCCC(C(=O)NCc4ccc(C)cc4)C3)c(C)o2)cc1 (stereo not given) | 73% |
| COc1ccc(N2CCN(Cc3nc(-c4ccc(C)cc4)no3)CC2)cc1 | 48% |
| CCOc1ccccc1NC(=O)Cn1nnc2sc(-c3ccccc3)cc2c1=O | 39% (active) |
| Cc1ccc(-c2nnc3c4ccccc4c(-c4ccccc4)nn23)cc1 | 134% |
| Cc1nn(C)c(C)c1S(=O)(=O)N(CC(=O)N1CCN(c2ccccc2)CC1)c1ccc(C(C)C)cc1 | 79% |
| COc1cc(NC(=O)CCN2CCN(c3ccccc3)CC2)cc(OC)c1 | 150% |
| CCOCCc1nn2c(=O)cc(COC(=O)c3ccc(NC(=O)c4ccc(F)cc4)cc3)nc2s1 | 32% (active) |
| CCN(CC)CCNC(=O)CCn1c(=O)c2cccn2c2cccnc21 | 87% |
| COCc1[nH]nc2c1C(c1ccc(F)c(F)c1)C(C#N)=C(N)O2 (stereo not given) | 74% |
| NS(=O)(=O)c1ccc(CCNC(=O)Cn2c(=O)c3cccn3c3ccc(F)cc32)cc1 | 89% |
| O=C(Nc1ccc(C(F)(F)F)cc1)c1cc(S(=O)(=O)N2CCCc3ccccc32)ccc1F | 101% |
| CCOC(=O)c1ccc(NC(=O)c2csnn2)cc1 | 104% |
| CC(C)C(=O)Nc1nnc(SCc2cc(=O)n3ccccc3n2)s1 | 86% |
| Cc1cc(C(=O)N2CCN(c3ccccc3)CC2)c2c(C)nn(-c3cccc(F)c3)c2n1 | 91% |
| COc1ccc(CCNC(=O)C(=O)NCC(c2ccc3c(c2)OCO3)N2CCOCC2)cc1OC (stereo not given) | 69% |
| Cc1ccc(Cn2cc3c(n2)-c2c(oc(C(=O)Nc4ccc(F)cc4F)c2C)CC3)cc1 | 85% |
| CC(=O)N1CCCc2ccc(NS(=O)(=O)c3cccc(Cl)c3)cc21 | 80% |
| CCOc1ccc(-c2noc(CSc3nnc(-c4ccccc4)n3-c3ccccc3)n2)cc1 | 66% |
| Cc1n[nH]c(C)c1S(=O)(=O)N(CC(=O)NCc1ccccc1Cl)c1ccc(C(C)C)cc1 | 52% |
| Cc1ccc(C(=O)COC(=O)c2cc(-c3ccc(Cl)cc3)nc3ccccc23)cc1 | 136% |
